# Source: PubChem BioAssay
# Calls of active or inactive are those of the source. Unless noted, no rule for the calls is given here.
# Tests used:
# [1] = resazurin metabolic signal in HepG2 cells – cell-based, resazurin fluorescence, 24 h, PK04 Diversity Set, profiling panel (AID 1172); settings: HepG2 viability, higher = more signal; also: test concentration not given here
# [2] = budding yeast growth changes without added modifier – OD600, strain BY4716, 24 h, basal condition, primary screen (AID 1173); settings: S. cerevisiae BY4716 growth, OD600, 24 h; higher = more signal, called active from +8 up or from −8 down
# [3] = viability profiling in MM1S myeloma cells – cell-based, resazurin fluorescence, basal, 24 h, PK04 Diversity Set, profiling panel (AID 1174); settings: higher = more signal, called active from +8 up or from −8 down;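 also: MM1S multiple myeloma cell line; test concentration not given here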
# [4] = target: Dihydroorotate dehydrogenase (quinone), mitochondrial (Plasmodium falciparum (isolate 3D7)) (UniProt Q08210); experiment: inhibition of P. falciparum DHODH – biochemical, C-terminal His tag, absorbance 600 nm, primary screen (AID 1175); settings: PfDHODH enzyme, DCIP absorbance 600 nm; higher = more signal, called active from +8 up or from −8 down;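 also: recombinant parasite enzyme with a five histidine tag at its C terminus; test concentration not given here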
# Dihydroorotate dehydrogenase (quinone), mitochondrial (Plasmodium falciparum (isolate 3D7)), sequence (Q08210 whole entry, looked up): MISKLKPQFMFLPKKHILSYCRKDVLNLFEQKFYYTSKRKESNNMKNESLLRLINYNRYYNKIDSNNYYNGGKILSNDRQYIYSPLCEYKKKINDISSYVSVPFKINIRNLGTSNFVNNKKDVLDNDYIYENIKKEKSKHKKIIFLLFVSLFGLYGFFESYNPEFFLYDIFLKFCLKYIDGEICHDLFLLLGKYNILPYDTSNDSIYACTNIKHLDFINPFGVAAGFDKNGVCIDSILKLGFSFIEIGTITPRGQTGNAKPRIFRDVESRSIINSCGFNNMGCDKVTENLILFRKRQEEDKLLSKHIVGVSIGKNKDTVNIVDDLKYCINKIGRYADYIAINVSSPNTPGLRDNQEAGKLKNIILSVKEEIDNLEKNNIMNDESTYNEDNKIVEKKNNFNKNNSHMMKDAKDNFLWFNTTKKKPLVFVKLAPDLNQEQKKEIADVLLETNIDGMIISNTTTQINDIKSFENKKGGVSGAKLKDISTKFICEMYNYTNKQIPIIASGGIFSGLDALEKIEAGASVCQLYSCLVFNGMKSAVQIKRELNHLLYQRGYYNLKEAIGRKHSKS
# [5] = inhibition of PAO1 biofilm formation – strain PAO1, LB-PBS medium, absorbance 600 nm, primary screen (AID 1176); also: test concentration not given here; settings: P. aeruginosa PAO1 growth/biofilm, A600, 12 h; higher = more signal
# [6] = growth modulation of vineyard yeast isolate – strain RM11-1a, OD600, basal, 24 h, primary screen (AID 1177);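 also: cultures grown under basal conditions with no added stressor; test concentration not given here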; settings: S. cerevisiae RM11-1a growth, OD600, 24 h; higher = more signal, called active from +8 up or from −8 down
# [7] = growth of efflux-deficient E. coli DRC39 – strain DRC39, OD650, 24 h, E. coli filamentation inducers, primary screen (AID 1178);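 also: growth measured as culture turbidity by optical density at 650 nm; test concentration not given here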; settings: E. coli DRC39 acrAB, higher = more signal, called active from +8 up or from −8 down
# [8] = growth of efflux-deficient E. coli DRC39 – strain DRC39, OD650, 48 h, E. coli filamentation inducers, primary screen (AID 1179);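 also: screen aims at cell division blockers that make cells filament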; settings: E. coli DRC39 delta-acrAB growth, higher = more signal, called active from +8 up or from −8 down
# [9] = viability profiling in RPMI8226 myeloma cells – cell-based, resazurin fluorescence, basal, 24 h, PK04 Diversity Set, profiling panel (AID 1180); settings: higher = more signal;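 also: RPMI8826 multiple myeloma cell line at 5000 cells per well; test concentration not given here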
# [10] = target: E3 ubiquitin-protein ligase XIAP (Homo sapiens) (UniProt P98170); experiment: small molecules binding XIAP protein – biophysical, small-molecule microarray, fluorescence 635 nm, primary screen (AID 1181); settings: higher = more signal;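 also: score merges 667 nm emission and signal to noise over triplicate slides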
# E3 ubiquitin-protein ligase XIAP (Homo sapiens), sequence (P98170 whole entry, looked up): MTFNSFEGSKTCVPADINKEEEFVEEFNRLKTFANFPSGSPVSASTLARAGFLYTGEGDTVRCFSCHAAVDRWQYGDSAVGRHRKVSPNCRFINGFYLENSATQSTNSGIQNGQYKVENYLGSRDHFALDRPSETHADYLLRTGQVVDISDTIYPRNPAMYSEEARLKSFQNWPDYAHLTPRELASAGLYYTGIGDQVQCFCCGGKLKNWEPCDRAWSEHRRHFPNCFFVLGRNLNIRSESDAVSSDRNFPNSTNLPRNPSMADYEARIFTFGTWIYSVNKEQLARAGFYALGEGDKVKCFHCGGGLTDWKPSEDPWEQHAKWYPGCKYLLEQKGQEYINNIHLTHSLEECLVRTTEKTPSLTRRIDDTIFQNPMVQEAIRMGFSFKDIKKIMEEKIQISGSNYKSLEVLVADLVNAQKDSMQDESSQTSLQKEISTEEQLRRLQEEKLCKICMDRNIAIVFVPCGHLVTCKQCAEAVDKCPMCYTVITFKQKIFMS
Compound,z-score [1],z-score [2],z-score [3],composite z-score [4],z-score [5],z-score [6],z-score [7],z-score [8],z-score [9],composite z-score [10]
O=C(NCCC[N+]1=CC=NC1c1ccccc1)N1CCCc2nc(-c3ccc(Br)cc3)ccc21 (stereo not given),0.0392,-2.72 (inactive),-1.04 (inactive),1.01 (inactive),0.508 (inactive),1.6 (inactive),1.11 (inactive),-0.493 (inactive),-0.29,-0.105
CC(C)[C@H](NC(=O)OC(C)(C)C)[C@@H](O)CC(=O)C(C)(C)C,0.365,0.289 (inactive),-0.809 (inactive),0.525 (inactive),0.593 (inactive),0.942 (inactive),0.599 (inactive),0.311 (inactive),-0.816,-0.111
COc1ccc(COC(=O)NN=C2C[C@@H](O)[C@@H](O)[C@@H]3[C@@H]4C(=O)N(c5cccc(Oc6ccccc6)c5)C(=O)[C@@H]4CC[C@H]23)cc1,0.609,-1.08 (inactive),-0.341 (inactive),-2.56 (inactive),-0.872 (inactive),-1.02 (inactive),0.829 (inactive),0.751 (inactive),0.487,0.274
C[C@@H]1CC[C@H]2C(=O)O[C@@H](COc3ccc(C(C)(C)C)cc3)CN2[C@H]1c1ccc(Br)cc1,0.7,-0.481 (inactive),0.385 (inactive),0.444 (inactive),0.11 (inactive),-0.0191 (inactive),-0.578 (inactive),-0.423 (inactive),0.749,-0.327
CC(CCN1CCCc2nc(C)c(C)cc21)=NO[C@H](C)c1cn([C@H](CO)Cc2ccccc2)nn1,-0.325,0.454 (inactive),0.307 (inactive),1.27 (inactive),-0.291 (inactive),0.512 (inactive),-0.801 (inactive),-0.922 (inactive),0.0883,0.0015
CC(C)=CCCC(C)=CCON=C1C[C@@H](O)[C@@H](O)[C@@H]2[C@@H]3C(=O)N(c4cccc(Oc5ccccc5)c4)C(=O)[C@@H]3CC[C@H]12,1.05,0.681 (inactive),0.674 (inactive),-0.141 (inactive),-0.0849 (inactive),0.668 (inactive),0.599 (inactive),0.15 (inactive),0.157,-0.102
COc1ccc(COC(=O)NN=C2C[C@@H](O)[C@@H](O)[C@@H]3[C@@H]4C(=O)N(C(C)(C)C)C(=O)[C@@H]4CC[C@@H]23)cc1,-0.216,-0.719 (inactive),-0.181 (inactive),-0.761 (inactive),-0.225 (inactive),-1.06 (inactive),0.237 (inactive),0.255 (inactive),0.156,-0.252
O=C1C2=CC[C@H]3C(=O)N(c4ccc(F)cc4F)C(=O)[C@H]3[C@H]2[C@H](O)[C@@H]2O[C@H]12,0.0059,-0.448 (inactive),-0.874 (inactive),-0.166 (inactive),-0.307 (inactive),-0.592 (inactive),-0.401 (inactive),-0.0889 (inactive),-0.035,0.104
CCOC(=O)[C@H](Cc1ccccc1)NC(=O)CCC1CC(OC(=O)NCc2ccc3c(c2)OCO3)CC2(CCCC(COC(=O)NCCOC)O2)O1 (stereo not given in full),0.0491,-0.914 (inactive),0.808 (inactive),-2.56 (inactive),-0.871 (inactive),0.0059 (inactive),-0.477 (inactive),0.525 (inactive),-0.0023,0.0374
CCC1=NOC(CCC2CC(OC(=O)NCc3cccc4c3OCO4)CC3(CCCC(COC(=O)NCCc4ccc(Cl)cc4)O3)O2)C1 (stereo not given),0.22,0.519 (inactive),-0.0555 (inactive),-0.362 (inactive),0.52 (inactive),0.0088 (inactive),0.137 (inactive),0.377 (inactive),0.73,-0.0476
C=CC[C@@H]1C=C[C@H](ON=CC[C@@H]2C=C[C@H](OC(C)=O)[C@@H](COC(C)=O)O2)[C@@H](CO)O1,0.083,0.365 (inactive),-1.23 (inactive),-0.84 (inactive),-0.242 (inactive),0.879 (inactive),0.879 (inactive),0.984 (inactive),-0.687,-0.158
COc1ccc(O[C@H]2C=C[C@@H](c3ccccc3)O[C@@H]2CON=C(C)CCN2CCCc3nc(C)c(C)cc32)cc1,0.165,-0.855 (inactive),-0.662 (inactive),-0.752 (inactive),0.699 (inactive),-0.351 (inactive),-0.321 (inactive),-0.112 (inactive),-0.164,2.22
C=CCOCC1CN2[C@@H](CC[C@@H](C)[C@@H]2c2ccc(Br)cc2)C(=O)O1 (stereo not given in full),0.685,-0.139 (inactive),0.824 (inactive),-0.959 (inactive),0.013 (inactive),1.14 (inactive),0.622 (inactive),-0.0542 (inactive),1.49,-0.184
